What all share (parameters): scale not given: direction of the effect not stated beside the values
Assay [1] addresses Protein translocase subunit SecA (Escherichia coli (strain K12)) (UniProt P10408). Description: Assay to Identify E. coli SecA ATPase Inhibitors. The note with it: 30 µM. The assay is classed as functional.
The target of assay [2] is T1, Ubiquitin-activating enzyme e1, putative (Leishmania donovani (strain BPK282A1)) (UniProt E9BSI1).
T1 sequence (whole entry): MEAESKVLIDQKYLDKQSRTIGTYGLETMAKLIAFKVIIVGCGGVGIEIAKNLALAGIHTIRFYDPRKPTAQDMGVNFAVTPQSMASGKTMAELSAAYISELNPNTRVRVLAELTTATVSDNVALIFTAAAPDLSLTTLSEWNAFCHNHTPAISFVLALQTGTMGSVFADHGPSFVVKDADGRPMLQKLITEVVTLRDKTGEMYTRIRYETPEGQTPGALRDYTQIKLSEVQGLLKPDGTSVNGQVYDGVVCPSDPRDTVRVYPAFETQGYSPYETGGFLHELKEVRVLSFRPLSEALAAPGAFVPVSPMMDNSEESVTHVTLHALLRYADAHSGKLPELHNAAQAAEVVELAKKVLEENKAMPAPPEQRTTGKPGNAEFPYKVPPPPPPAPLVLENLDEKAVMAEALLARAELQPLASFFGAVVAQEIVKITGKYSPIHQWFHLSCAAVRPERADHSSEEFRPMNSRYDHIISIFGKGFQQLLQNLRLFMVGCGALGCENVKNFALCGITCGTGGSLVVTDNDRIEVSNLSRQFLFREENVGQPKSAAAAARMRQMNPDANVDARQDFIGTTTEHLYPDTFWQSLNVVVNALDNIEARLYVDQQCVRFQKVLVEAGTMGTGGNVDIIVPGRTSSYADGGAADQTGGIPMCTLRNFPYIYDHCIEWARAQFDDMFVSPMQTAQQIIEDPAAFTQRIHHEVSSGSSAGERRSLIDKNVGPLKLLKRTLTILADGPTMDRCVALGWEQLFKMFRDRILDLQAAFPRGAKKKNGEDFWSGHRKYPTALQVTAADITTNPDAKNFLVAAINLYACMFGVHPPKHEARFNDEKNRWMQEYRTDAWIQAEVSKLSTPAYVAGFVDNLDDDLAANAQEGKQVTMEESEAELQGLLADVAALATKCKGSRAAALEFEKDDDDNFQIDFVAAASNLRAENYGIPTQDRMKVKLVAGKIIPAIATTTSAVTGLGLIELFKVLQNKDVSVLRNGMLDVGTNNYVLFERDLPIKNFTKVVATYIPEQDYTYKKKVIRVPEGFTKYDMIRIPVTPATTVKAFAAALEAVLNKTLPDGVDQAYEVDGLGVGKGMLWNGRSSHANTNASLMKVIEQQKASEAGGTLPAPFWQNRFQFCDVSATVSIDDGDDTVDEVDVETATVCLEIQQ
Description: Leishmania donovani Ubiquitin Activating Enzyme (LdE1). Type of assay: functional. The note with it: 30 µM.

For assay [3], the target named is AMP-activated protein kinase, AMPK (Homo sapiens) (UniProt P54646+O43741+P54619+Q9UGJ0+Q9Y478+Q13131+Q9UGI9). The assay is described as follows: AMP-dependent Kinase enzyme assay. An in vitro enzyme assay that detects ADP turnover that is directly proportional to AMPK activity. This uses naive AMPK that is activated during the assay with MK-8722. Type of assay: functional. The note with it: 30 µM.

Assay [4] deals with Sialic acid-binding Ig-like lectin 9 (Homo sapiens) (UniProt Q9Y336). Description: Hs-Siglec9 ALPHAscreen SOP 20170721. The note with it: 10 µM.
Sialic acid-binding Ig-like lectin 9 (Homo sapiens), sequence (Q9Y336 whole entry): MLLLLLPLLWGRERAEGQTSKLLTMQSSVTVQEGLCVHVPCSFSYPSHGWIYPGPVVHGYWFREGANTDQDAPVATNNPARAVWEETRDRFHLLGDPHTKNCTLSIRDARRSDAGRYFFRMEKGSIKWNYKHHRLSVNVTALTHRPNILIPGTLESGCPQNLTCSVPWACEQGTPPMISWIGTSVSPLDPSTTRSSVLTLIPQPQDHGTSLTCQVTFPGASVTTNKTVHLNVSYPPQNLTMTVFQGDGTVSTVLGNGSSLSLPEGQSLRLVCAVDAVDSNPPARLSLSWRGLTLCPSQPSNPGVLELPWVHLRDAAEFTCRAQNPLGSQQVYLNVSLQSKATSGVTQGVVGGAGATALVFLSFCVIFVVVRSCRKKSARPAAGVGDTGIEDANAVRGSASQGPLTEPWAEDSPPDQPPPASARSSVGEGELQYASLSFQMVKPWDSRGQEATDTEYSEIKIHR
The next assay relates to Trypanosoma cruzi. The assay is described as follows: Trypanosoma cruzi phosphomannomutase and mannose-1-phosphate guanylyltransferase assay. The assay is classed as functional. The note with it: 10 µM.
The target of assay [5] is T2, Arginase-2, mitochondrial (Homo sapiens) (UniProt P78540).
T2 sequence (whole entry): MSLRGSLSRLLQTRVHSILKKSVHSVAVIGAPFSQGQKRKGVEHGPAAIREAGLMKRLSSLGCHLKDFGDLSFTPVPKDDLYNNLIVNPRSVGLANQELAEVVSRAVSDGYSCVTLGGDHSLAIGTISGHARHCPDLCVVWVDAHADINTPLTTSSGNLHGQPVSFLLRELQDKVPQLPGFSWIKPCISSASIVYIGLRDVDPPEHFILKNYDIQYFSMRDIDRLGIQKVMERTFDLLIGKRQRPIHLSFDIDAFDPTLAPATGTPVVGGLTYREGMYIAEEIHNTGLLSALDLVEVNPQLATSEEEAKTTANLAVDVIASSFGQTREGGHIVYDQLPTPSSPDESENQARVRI
The assay is described as follows: in vitro enzyme assay to detect the production of urea directly proportional to the activity of Arginase II. Also: in the data most compounds retested in dose-response had high values. Type of assay: functional. The note with it: 33.3 µM.

Assay [6] has as its target T3, Proteasome subunit beta (Trypanosoma cruzi) (UniProt O96673).
T3 sequence (whole entry): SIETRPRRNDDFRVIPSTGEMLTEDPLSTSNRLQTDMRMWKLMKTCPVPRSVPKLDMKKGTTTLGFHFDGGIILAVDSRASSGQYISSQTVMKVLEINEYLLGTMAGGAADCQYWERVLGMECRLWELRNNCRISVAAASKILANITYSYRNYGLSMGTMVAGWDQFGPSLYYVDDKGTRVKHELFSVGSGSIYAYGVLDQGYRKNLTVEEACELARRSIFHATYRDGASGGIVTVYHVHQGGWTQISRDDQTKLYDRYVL
The assay is described as follows: Trypanosoma cruzi proteasome chymotrypsin-like activity (TcProtChymo) assay. Also: in the data most compounds retested in dose-response had high values. The note with it: 9.37 µM. The assay is classed as functional.

The next assay is filed under the species Homo sapiens. The assay is described as follows: To identify inhibition of the IFN signalling (Jak-Stat) pathway via expression of an eGFP reporter gene under the control of an IFN-stimulated response element (ISRE) containing MxA promoter. The assay is classed as functional. Particulars: 30 µM.
For assay [7], the target named is T4, Tyrosyl-tRNA synthetase, putative (Trypanosoma cruzi (strain CL Brener)) (UniProt Q4DSP6).
T4 sequence (whole entry): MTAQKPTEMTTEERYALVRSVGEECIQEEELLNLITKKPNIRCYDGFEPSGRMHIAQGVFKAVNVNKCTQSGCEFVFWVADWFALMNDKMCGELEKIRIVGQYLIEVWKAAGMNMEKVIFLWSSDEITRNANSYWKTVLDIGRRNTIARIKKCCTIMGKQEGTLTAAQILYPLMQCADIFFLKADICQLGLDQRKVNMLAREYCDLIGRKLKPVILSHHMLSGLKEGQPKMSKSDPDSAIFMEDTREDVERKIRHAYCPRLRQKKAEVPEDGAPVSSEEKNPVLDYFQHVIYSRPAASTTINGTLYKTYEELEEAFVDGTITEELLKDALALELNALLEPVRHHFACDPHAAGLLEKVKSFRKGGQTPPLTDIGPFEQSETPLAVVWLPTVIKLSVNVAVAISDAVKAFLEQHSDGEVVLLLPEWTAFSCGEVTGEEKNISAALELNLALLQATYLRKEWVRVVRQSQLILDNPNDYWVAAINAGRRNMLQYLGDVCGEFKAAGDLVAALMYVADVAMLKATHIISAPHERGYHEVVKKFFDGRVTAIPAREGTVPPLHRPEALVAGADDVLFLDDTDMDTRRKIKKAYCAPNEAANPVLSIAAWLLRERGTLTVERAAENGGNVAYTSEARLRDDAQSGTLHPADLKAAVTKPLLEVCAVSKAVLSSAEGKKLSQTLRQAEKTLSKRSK
Description: Trypanosoma cruzi tyrosyl tRNA synthetase (TcYRS) _High Tyrosine SOP. Also: in the data most compounds retested in dose-response had high values. The assay is classed as functional. Particulars: 30 µM.

Assay [8] addresses T4, Tyrosyl-tRNA synthetase, putative (Trypanosoma cruzi (strain CL Brener)). The assay is described as follows: Trypanosoma cruzi tyrosyl tRNA synthetase (TcYRS) SOP. The note with it: 30 µM. The assay is classed as functional.
In assay [9] the target is Chromo domain-containing protein 1 (Saccharomyces cerevisiae (strain ATCC 204508 / S288c) (Baker's yeast)) (UniProt P32657). The assay is described as follows: ScCHD-1 Enzyme Inhibition Assay. Also: in the data most compounds retested in dose-response had high values. Type of assay: functional. Particulars: 30 µM.
Chromo domain-containing protein 1 (Saccharomyces cerevisiae (strain ATCC 204508 / S288c) (Baker's yeast)), sequence (P32657 whole entry, the tested form may be a part): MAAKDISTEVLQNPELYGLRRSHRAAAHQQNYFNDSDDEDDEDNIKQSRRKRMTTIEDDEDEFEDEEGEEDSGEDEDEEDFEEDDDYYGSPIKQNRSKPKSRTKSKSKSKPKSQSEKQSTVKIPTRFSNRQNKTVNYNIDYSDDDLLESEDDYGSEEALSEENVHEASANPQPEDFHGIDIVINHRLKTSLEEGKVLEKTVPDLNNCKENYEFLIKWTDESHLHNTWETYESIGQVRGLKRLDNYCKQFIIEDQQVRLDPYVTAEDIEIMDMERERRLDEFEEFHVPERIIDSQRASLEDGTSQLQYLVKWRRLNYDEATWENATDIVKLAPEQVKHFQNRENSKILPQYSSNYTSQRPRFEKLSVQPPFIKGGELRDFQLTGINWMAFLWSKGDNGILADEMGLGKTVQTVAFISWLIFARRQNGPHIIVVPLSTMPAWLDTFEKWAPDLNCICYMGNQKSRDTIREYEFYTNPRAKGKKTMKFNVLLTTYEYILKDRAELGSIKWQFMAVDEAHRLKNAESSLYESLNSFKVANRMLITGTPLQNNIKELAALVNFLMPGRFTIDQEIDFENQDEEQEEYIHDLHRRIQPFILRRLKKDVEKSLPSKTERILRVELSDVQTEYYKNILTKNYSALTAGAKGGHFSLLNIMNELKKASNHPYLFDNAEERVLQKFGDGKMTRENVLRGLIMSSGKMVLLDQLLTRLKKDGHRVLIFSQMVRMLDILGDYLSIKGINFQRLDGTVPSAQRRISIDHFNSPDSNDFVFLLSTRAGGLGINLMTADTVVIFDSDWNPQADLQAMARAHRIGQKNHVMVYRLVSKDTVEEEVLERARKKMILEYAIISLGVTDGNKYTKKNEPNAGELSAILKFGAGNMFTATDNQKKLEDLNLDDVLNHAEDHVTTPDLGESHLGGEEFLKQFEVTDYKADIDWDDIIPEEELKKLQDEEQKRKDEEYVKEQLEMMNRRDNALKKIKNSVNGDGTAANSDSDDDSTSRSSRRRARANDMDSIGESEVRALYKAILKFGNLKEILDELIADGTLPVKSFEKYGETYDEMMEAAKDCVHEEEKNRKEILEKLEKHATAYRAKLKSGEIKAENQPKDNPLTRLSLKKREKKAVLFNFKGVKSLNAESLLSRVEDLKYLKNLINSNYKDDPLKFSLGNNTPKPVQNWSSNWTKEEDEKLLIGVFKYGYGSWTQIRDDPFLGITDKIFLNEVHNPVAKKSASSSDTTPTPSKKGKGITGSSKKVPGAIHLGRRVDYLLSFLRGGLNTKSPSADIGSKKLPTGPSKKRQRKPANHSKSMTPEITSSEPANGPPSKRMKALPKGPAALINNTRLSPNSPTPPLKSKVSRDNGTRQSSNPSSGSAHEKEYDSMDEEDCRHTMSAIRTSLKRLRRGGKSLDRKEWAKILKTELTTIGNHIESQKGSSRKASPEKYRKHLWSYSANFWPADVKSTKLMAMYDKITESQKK

SMILES strings stand for the structures. For some of these results: Potency and affinity values are given separately.

The values below come from ChEMBL document CHEMBL3988442, “University of Dundee, Small-Polar-MMV Screening Library” (2021).

Protein translocase subunit SecA (Escherichia coli (strain K12)), sequence (P10408 whole entry): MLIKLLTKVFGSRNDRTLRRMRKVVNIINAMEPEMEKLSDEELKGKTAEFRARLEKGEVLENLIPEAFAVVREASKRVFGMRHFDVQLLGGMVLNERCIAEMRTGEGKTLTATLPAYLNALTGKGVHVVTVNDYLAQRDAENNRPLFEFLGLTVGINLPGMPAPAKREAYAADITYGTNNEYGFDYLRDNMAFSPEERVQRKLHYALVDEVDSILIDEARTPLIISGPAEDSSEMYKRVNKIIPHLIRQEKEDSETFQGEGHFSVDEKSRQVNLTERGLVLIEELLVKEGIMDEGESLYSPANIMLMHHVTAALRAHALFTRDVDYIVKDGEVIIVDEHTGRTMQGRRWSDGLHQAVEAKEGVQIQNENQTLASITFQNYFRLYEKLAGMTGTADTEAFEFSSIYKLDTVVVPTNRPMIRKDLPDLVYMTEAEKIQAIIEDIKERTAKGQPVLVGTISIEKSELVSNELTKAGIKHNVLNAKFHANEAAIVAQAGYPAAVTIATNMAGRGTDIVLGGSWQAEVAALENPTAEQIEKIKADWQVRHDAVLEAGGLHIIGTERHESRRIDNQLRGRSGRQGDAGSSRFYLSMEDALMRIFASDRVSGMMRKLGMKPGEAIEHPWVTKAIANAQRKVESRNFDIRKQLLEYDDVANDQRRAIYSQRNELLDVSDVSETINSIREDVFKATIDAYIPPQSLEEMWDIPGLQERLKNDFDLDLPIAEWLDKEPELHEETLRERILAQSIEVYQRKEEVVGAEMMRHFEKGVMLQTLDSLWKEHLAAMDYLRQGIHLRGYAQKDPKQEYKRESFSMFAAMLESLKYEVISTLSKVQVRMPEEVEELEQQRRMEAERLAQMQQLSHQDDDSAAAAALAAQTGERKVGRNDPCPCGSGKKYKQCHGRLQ

For `O=C(Cn1cccn1)NCC1(c2ccccc2)CC1`, the Percent Effect in assay [1] was -4.9%; in [2] it was 2.6%; in assay [3], 0.192%; in assay [4], -7.24%; in the assay on Trypanosoma cruzi, -2.25%; in assay [5], 2.74%. Moreover, the Percent Effect in [6] is -1.86%; in the assay filed under Homo sapiens, 23.2%; in [7], -0.952%; in assay [8], -2.35%; in assay [9] it was -6.03%.
Consider `CN(Cc1cccs1)C(=O)CS(=O)(=O)Cc1ccc(Cl)c(Cl)c1`, for which the Percent Effect was -3.83% in assay [1]; 2.6% in assay [2]; 4.47% in assay [3]; -21.6% in assay [4]; 5.39% with Trypanosoma cruzi; -2.74% in assay [5]. Moreover, the Percent Effect is 16.7% in assay [6]; 6.68% in the assay filed under Homo sapiens; -11.4% in assay [7]; -2.35% in assay [8]; -21.7% in assay [9].
Turning to `Cn1cc(CN2CC[C@@H]3O[C@H](C(=O)N4CCOCC4)C[C@@H]32)cn1`, the Percent Effect in assay [1] was 1.91%; in assay [2], -2.7%; in assay [3] it was 0.801%; in assay [4] it was -2.48%; with Trypanosoma cruzi it was -3.91%; in assay [5], 2.5%. The Percent Effect in assay [6] was -0.0845%; in the assay filed under Homo sapiens, -20.5%; in assay [7], -46.5%; in assay [8], -3.66%; in assay [9], 4.62%.
As for `c1cnn(CCNCc2nnc(C3CC3)o2)c1`, the Percent Effect in [1] was -2.66%; in [2], 27.9%; in [3] it was -5.53%; in assay [4] it was -12.3%; with Trypanosoma cruzi, 1.42%; in [5], -2.66%. In addition, the Percent Effect in assay [6] is 9.91%; in the assay filed under Homo sapiens, 11.1%; in assay [7], 7.39%; in assay [8], 24.1%; in [9] it was -13.5%.
Consider `O=C([C@@H]1CC[C@@H]2[C@@H](CCN2Cc2ccoc2)O1)N1CCCC1`, for which the Percent Effect in assay [1] was -5.35%; in [2], 13.5%; in assay [3] it was -5.44%; in assay [4] it was 27.1%; with Trypanosoma cruzi it was 0.684%; in assay [5], 4.71%. Besides, the Percent Effect was 17.9% in [6]; -10.1% in the assay listed under Homo sapiens; 7.53% in assay [7]; 13.6% in [8]; -3.6% in assay [9].
Take `COc1ccc(CN2CCc3ncnc(C4CCOC4)c3CC2)cc1` (stereo unspecified): the Percent Effect in [1] was -3.47%; in [2], 5.33%; in [3] it was -1.49%; in assay [4], -6.97%; with Trypanosoma cruzi it was 5.41%; in [5] it was -40.3%. Also, the Percent Effect in [6] is 5.13%; in the assay filed under Homo sapiens, 13.6%; in assay [7], 0%; in [8], 7.5%; in assay [9], -7.3%.
For `Cc1cc(C)n(C2CCCN(C(=O)C3=NN(C)C(=O)CC3)C2)n1` (stereo unspecified), the Percent Effect in assay [1] was -0.53%; in assay [2] it was 18.9%; in assay [3] it was -18.2%; in assay [4], -2.77%; with Trypanosoma cruzi it was 5%; in assay [5] it was -12.8%. The Percent Effect in assay [6] is 11.9%; in the assay listed under Homo sapiens, 23.2%; in [7], 8.37%; in assay [8] it was 25.9%; in [9] it was -9.84%.
With `Cc1nc(CN2CCN(CC(=O)Nc3c(C)cccc3C)CC2)no1`, the Percent Effect in [1] is -3.96%; in assay [2], 10.4%; in assay [3], -0.791%; in [4], -7.52%; in the assay on Trypanosoma cruzi it was 5.58%; in assay [5], 1.9%. For the same molecule, the Percent Effect in assay [6] was 15%; in the assay listed under Homo sapiens, -5.46%; in assay [7], 7.62%; in assay [8], 18.8%; in assay [9] it was -17.5%.
For `O=C1CC2(CCN(S(=O)(=O)C3CC3)C2)CN1c1cncnc1` (stereo unspecified), the Percent Effect was 1.95% in assay [1]; 16% in assay [2]; -1.36% in [3]; -1.59% in assay [4]; 1.54% in the assay on Trypanosoma cruzi; -50.7% in assay [5]. Also, the Percent Effect in [6] was 9.74%; in the assay filed under Homo sapiens it was 5.32%; in assay [7] it was 6.25%; in assay [8], 27.5%; in assay [9], -4.67%.
Turning to `O=C(NCCc1cccc(F)c1)NCC(O)c1cccc(F)c1` (stereo unspecified), the Percent Effect is -2.56% in assay [1]; 5.41% in [2]; 4.6% in assay [3]; 6.95% in [4]; 1.04% in the assay on Trypanosoma cruzi; 1.6% in assay [5]. Besides, the Percent Effect in assay [6] is 7.93%; in the assay listed under Homo sapiens, 10.8%; in assay [7] it was 8.37%; in assay [8], 23.5%; in [9], -3.01%.
For the molecule `CC(C)c1nnc(NC(=O)NCc2ccnc(N(C)C)c2)s1`, the Percent Effect is 0.949% in assay [1]; 8.86% in assay [2]; 3.28% in assay [3]; -0.716% in assay [4]; -2.77% with Trypanosoma cruzi; 8.39% in assay [5]. Moreover, the Percent Effect in [6] is 15.8%; in the assay filed under Homo sapiens, 30.7%; in assay [7], 1.04%; in assay [8], 7.59%; in [9] it was -17.6%.
